About 83,000 compounds went through this panel and 20% of them were active in at least one assay; those are over-represented in the sample as a whole.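 For each line, cells grew in 96-well plates with the test compound present at a single concentration for 48 hours.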 Activity calls are given as the source filed them.
Test system: RPMI-8226 leukemia
Assay: NCI-60 one-dose screen, 48 h (100 = growth as untreated, 0 = no growth, -100 = all killed)
Settings: 10 µM unless noted
Protocol: Growth inhibition of the RPMI-8226 human tumor cell line is measured as a screen for anti-cancer activity. Cells are grown in 96 well plates and exposed to the test compound for 48 hours. Compounds are tested at a single concentration, which is 10^-5 M for most compounds. The reported endpoint is percent growth (GI% or GIPRCNT), where numbers from 0 - 100% represent growth inhibition, and numbers from -100% - 0 represent cell death. For example, a value of 40 represents 60% growth inhibition. A value of 0 means no net growth occurred over the course of the experiment. A value of -40 indicates 40% of cells at the beginning of the experiment died by the end of the experiment. A value of -100 means all cells are dead at the end of the experiment.
NCI-60 Human Tumor Cell Lines Screen was performed using the standard one-dose NCI protocol, which is described in more detail at https://dtp.cancer.gov/discovery_development/nci-60/default.htm.
Compounds with GIPRCNT values below 10 were considered active. Activity score was based on GIPRCNT using the following formula: […]
Score is 0 for GIPRCNT values of 100 or above, 50 for GIPRCNT values of 0, and 100 for GIPRCNT values of -100.

Compound | growth
O=S(=O)(NCCCNc1nccc(-n2cnc3ccccc32)n1)c1ccc(F)cc1 | 57.7% (inactive)
Clc1ccccc1/C=C/c1nn2c(-c3ccncc3)nnc2s1 | 101% (inactive)
O=C(/C=C1\C=CN(CCCCF)c2ccccc21)n1ccc2ccccc21 | 102% (inactive)
Cc1cccc(NC(c2cc3cccc4ccc5cccc2c5c43)c2nnnn2C(C)(C)C)c1C (stereo not given) | 86.9% (inactive)
O=C(O)CNS(=O)(=O)c1ccc(Oc2ccc(S(=O)(=O)NCC(=O)O)cc2)cc1 | 100% (inactive)
CN(C)c1ncc(/C=C2\SC(=S)N(Cc3ccccc3Cl)C2=O)s1 | 86.3% (inactive)
Cc1ccc(NC(=O)c2ccc(CN3CCN(C)CC3)c(C(F)(F)F)c2)cc1Oc1ccc(-c2[nH]nc3ncnc(N)c23)cc1 | 18.1% (inactive)
O=C1Nc2ccc(Cl)cc2/C1=C/c1ccc(OCc2ccc(F)cc2)cc1 | 69.8% (inactive)
Cc1ccc(-c2cc3nc(C(Cl)Cl)nc(-c4ccccc4)n3n2)cc1 | 82.5% (inactive)
CCCC(=O)NC(c1cccnc1)c1cc(C(C)=O)c2cccnc2c1O (stereo not given) | 38.2% (inactive)
Cc1ccc(NC(=O)c2ccc(CN3CCN(C)CC3)c(I)c2)cc1Oc1ccc(-c2[nH]nc3ncnc(N)c23)cc1 | -3.29% (active)
COc1ccc2c(c1)c(-c1nn3c(=O)cc(-c4ccccc4)nc3s1)cn2C | 57.5% (inactive)
N#C/C(=C\c1ccc2ccccc2c1)C(=O)Nc1sc2c(c1C#N)CCC2 | 105% (inactive)
Cc1cn(-c2cc(NC(=O)c3cncc(C#Cc4cnc5ccc(O[C@H]6CCOC6)nn45)c3)cc(C(F)(F)F)c2)cn1 | 85.4% (inactive)
CNC(=O)c1c(NC(=O)c2ccc(F)cc2F)sc2c1CCC(=O)C2 | -12.3% (active)
C/C(Cc1ccc(Cl)cc1)=C(/c1ccccc1)c1ccc(OCCN)cc1 | 101% (inactive)
Cc1cc2nc(C(Cl)Cl)nc(-c3ccco3)n2n1 | 44.3% (inactive)
CCOC(=O)c1c(NCC(=O)Nc2ccc(Br)cc2)sc2c1CCCC2 | 27% (inactive)
Nc1ccc(-c2nnc(SCc3ccc(O)c4ncccc34)n2-c2ccccc2)cc1 | 11.6% (inactive)
COc1cc([C@H]2OC[C@H]3[C@@H]2CO[C@@H]3c2ccc(O)c(OC)c2)ccc1O | 72.1% (inactive)

Compound | growth
Cc1ccc(S(=O)(=O)N/N=C/c2cn(-c3ccc(F)cc3)nc2-c2ccc(S(C)(=O)=O)cc2)cc1 | 106% (inactive)
CS(=O)(=O)c1nccc(-c2c(-c3ccc(F)c(OCc4ccccc4)c3)nc3sccn23)n1 | 43.3% (inactive)
O=C(CCCCCCN1CC(=O)N2[C@@H](c3cc(F)cc(F)c3)c3[nH]c4ccccc4c3C[C@H]2C1=O)NO | 24.2% (inactive)
COc1ccc(-c2nc(SCCC(C)C)nc(N/N=C\c3ccc(O)cc3)c2C#N)cc1 | 42.7% (inactive)
CN(c1ccc(F)cc1)S(=O)(=O)c1ccc(-c2cnc(C3CC3)o2)cc1 | 14.1% (inactive)
O=C(NCCCCCCNC(=O)c1c2c(nc3ccccc13)-c1cccnc1SC2)c1c2c(nc3ccccc13)-c1cccnc1SC2 | 58.9% (inactive)
O=C1Nc2cc(OC(F)(F)F)ccc2Oc2ccc(-c3ccnc(N4CCNCC4)c3)cc21 | -50.9% (active)
CC[C@]12C=CCN3CC[C@]4(C(=C(C(=O)OC)C1)Nc1cc5c(cc14)[C@@H]1[C@H](O5)[C@@H](O)[C@@]4(CC)CC(C(=O)OC)=C5Nc6cc(OC)ccc6[C@@]56CCN1[C@@H]46)[C@@H]32 | -23.3% (active)
C/C(=N\NC(=O)CSc1nc2sc3c(c2c(=O)n1-c1ccccc1)CCC(C)C3)c1ccc(Cl)cc1 (stereo not given) | 24.9% (inactive)
C=CCn1c(SCC(=O)Nc2cccc(C(=O)/C=C/c3ccccc3Cl)c2)nc2ccccc2c1=O | 1.65% (active)
CCN1C(=O)N(CC)C2SC(N/N=C/c3ccc(F)cc3)=NC21 (stereo not given) | 19.6% (inactive)
Cn1cc(-c2nn3cc(-c4cccnc4)nc3s2)c2ccccc21 | 30.4% (inactive)
O=C(CSc1ccc(-c2nc3ccccc3[nH]2)cn1)N1CCN(c2ccccc2F)CC1 | 50.2% (inactive)
C=C1C(=O)O[C@@H]2/C=C(/C)C3=CC(=O)[C@@](C)(C[C@H](OC(=O)/C(C)=C\C)[C@@H]12)O3 | -11.3% (active)
CCN(CC)c1ccc2cc(C(=O)NCCOCCOCCOCCn3cc(CCC(=O)Nc4ccc(C(=O)c5ccc(NC(=O)OC(C)(C)C)cc5)cc4)nn3)c(=O)oc2c1 | 16.2% (inactive)
O=C(CCCCCCN1CC(=O)N2[C@@H](c3cccc(Cl)c3)c3[nH]c4ccccc4c3C[C@H]2C1=O)NO | 15% (inactive)
C=CCn1c(SCC(=O)Nc2cccc(C(=O)/C=C/c3ccc(Br)cc3)c2)nc2ccccc2c1=O | -3.89% (active)
C#C[C@]1(O)CC[C@H]2[C@@H]3CC=C4c5sc(Nc6ccncc6)nc5CC[C@]4(C)[C@H]3CC[C@@]21C | -26.6% (active)
CS(=O)(=O)c1nccc(-c2c(-c3ccc(F)c(OCc4ccc(F)cc4)c3)nc3sccn23)n1 | 38.8% (inactive)
Oc1ccc(CSc2nnc(-c3ccccc3)o2)c2cccnc12 | 14.1% (inactive)

From PubChem BioAssay (NCI)
